# Hits are enriched below; roughly 5.8% of the tested compounds scored in any of these assays.
# KB-V1 cytotox: kills drug-selected multidrug resistant KB-V1 cells. AID 1347076. hit rate 3.4% among 400,000. Potency, µM (series often up to 46.1 µM), hits mostly cytotoxic. KB-V1 MDR cells viability, CellTiter-Glo, 72 h; note: nearly all actives have a fitted effect of over 60% in size
#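 Cells of the MDR subline KB-V1 are plated, dosed with compound at multiple concentrations, and incubated 72 h at 37 degrees C; CellTiter-Glo is then added and luminescence read after 10 min.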
# SW480 rereplic: DNA re-replication induction in SW480 cells; SW480 DNA re-replication, Hoechst DNA content imaging, 48 h; Potency, µM (titrated, usually from 46.1 µM), actives largely listed as activators; hit rate 1.8% among 340,000; note: nearly all actives have a fitted effect of over 55% in size
#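 Hoechst fluorescence of nuclei (405 nm excitation, 500-530 nm emission) measured by plate-scanning imager after 48 hr compound exposure at 37 C; re-replication scored as increased number of nuclei with elevated intensity.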
# KB-3-1 tox: kills parental KB-3-1 adenocarcinoma cells. KB-3-1 viability, CellTiter-Glo ATP luminescence, 72 h. Potency, µM (series often up to 46.1 µM), hits mostly cytotoxic. hit rate 1.4% among 400,000; note: nearly all actives have a fitted effect of over 60% in size
#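 Luminescent ATP read-out (CellTiter-Glo) measures survival of drug-naive KB-3-1 cells after 72 h compound exposure at 37 °C. Titration series was screened from lowest to highest concentration, with DMSO vehicle plates as background controls.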
# MCF10A rerep: DNA re-replication induction in MCF 10a cells; Potency, µM (doses to about 46.1 µM), actives largely listed as activators; hit rate 2.9% among 350,000; MCF 10A DNA re-replication, Hoechst nuclear intensity, 48 h; note: nearly all actives have a fitted effect of over 50% in size
# PINK1 expr mod: modulators of PINK1 expression; PINK1 immunofluorescence, high-content cytometry, 24 h; Potency, µM (series often up to 76.6 µM), usual class: activators; hit rate 0.2% among 410,000; AID 624263; active = well fitted activation curve with a large enough effect; inconclusive = small, poorly fitted or top-dose-only effect; cell line not stated here; note: nearly all actives have a fitted effect of over 65% in size
#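 Stable cell line, 250 cells/well, 12 h attachment; compounds pinned at 5 concentrations, 24 h; CCCP control. Fixed with nuclear dye, primary antibodies 12 h at 10 degrees C, secondary plus cell stain; laser-scanning cytometer read.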
# 12-LOX inh: blocks human arachidonate 12S-lipoxygenase; Potency, µM (highest dose often 108 µM), hits mostly inhibitors; P18054; AID 1671190; hit rate 1.1% among 580,000; purified 12hLO, xylenol orange hydroperoxide absorbance
# Target sequence (P18054 whole entry, looked up): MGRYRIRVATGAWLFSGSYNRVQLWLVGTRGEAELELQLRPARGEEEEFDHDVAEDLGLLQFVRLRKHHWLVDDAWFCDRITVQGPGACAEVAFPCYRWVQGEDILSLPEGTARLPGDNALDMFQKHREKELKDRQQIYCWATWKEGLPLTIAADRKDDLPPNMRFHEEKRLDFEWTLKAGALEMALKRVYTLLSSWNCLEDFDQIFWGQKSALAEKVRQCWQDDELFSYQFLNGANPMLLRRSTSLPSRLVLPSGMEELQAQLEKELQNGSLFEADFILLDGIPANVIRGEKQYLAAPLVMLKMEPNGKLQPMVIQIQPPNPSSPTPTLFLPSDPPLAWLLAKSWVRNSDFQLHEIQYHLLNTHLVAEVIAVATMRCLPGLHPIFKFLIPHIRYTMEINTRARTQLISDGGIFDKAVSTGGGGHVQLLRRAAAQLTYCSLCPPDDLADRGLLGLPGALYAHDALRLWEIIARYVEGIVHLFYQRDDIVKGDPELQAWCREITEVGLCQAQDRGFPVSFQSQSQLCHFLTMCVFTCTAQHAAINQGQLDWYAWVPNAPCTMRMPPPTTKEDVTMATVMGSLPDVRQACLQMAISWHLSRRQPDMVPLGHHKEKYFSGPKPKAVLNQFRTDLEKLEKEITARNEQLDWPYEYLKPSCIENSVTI
#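 Hydroperoxide product was detected by ferrous iron/xylenol orange as the 573 to 405 nm absorbance ratio. Arachidonic acid at 40 uM (final) was turned over for 30 min at room temperature by 150 nM human 12hLO, pH 7.0 Hepes buffer, after 15 min compound preincubation.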
# Numbers stand for hits; – = inactive; ? = inconclusive; · = no result given; ! = not confirmed by another sample; [ ] = dose if it differs, or a comment. Unless noted, calls come from the whole dose curve; as a rule, active = well fitted curve in the direction sought with a large enough effect; inconclusive = small, poorly fitted or top-dose-only effect, or another doubt; inactive = no such curve, though single readings can be large; an effect the other way counts as inactive or inconclusive.
SMILES,KB-V1 cytotox,SW480 rereplic,KB-3-1 tox,MCF10A rerep,PINK1 expr mod,12-LOX inh
Cc1nc2sccn2c(=O)c1CCN1CCC(=C(c2ccc(F)cc2)c2ccc(F)cc2)CC1,?,?,–,2.06µM,–,?
CCN(Cc1ccc2c(c1)OCO2)C(=O)c1nn(-c2ccccc2)c(=O)c2ccccc12,·,·,·,·,·,–
Cc1ccc(NC(=O)c2csc(-c3ccccc3)c2C)cc1,–,–,–,–,–,–
COc1ccc(OC)c(CN2CCN(C(=O)c3cc4c(s3)CCCCC4)CC2)c1,·,·,·,·,·,–
O=C1/C(=C/c2ccc(F)cc2)CCc2ccccc21,·,·,·,·,·,–
COc1ccc(/C=C/C(=O)NC(=S)NNC(=O)c2cnccn2)cc1,?,–,?,–,–,–
COc1ccc(-c2nnc3ccc(N4CCC(c5ccccc5)CC4)nn23)nc1,·,·,·,·,·,–
Nc1ccc(N2CCCCC2)cc1N1CCCCC1,–,?,–,20.6µM,15.8µM,–
COc1ccc(C(=O)Oc2ccc(/C=C(\C#N)c3nc4cc(C)c(C)cc4[nH]3)cc2)cc1,·,·,·,·,·,–
CO/N=C/NC(=O)N1OC[C@@H]2COc3ccc4ccccc4c3[C@@H]21,–,–,–,–,–,–
CC12CCC(O)CC1=CCC1C2CCC2(C)C1CCC21CCC(=O)O1 (configuration not stated),20.6µM,–,?,?,–,–
COc1cc2c(cc1OC)CN(C(=O)c1ccc(OC)c(S(=O)(=O)N3CCCC3)c1)CC2,?,?,–,–,–,–
Cc1cc(C(=O)Nc2cnn(Cc3ccc(Cl)cc3Cl)c2)no1,13µM,–,–,–,–,–
CCc1ccc(Nc2cnn(-c3nc4ccccc4s3)c(=O)c2Cl)cc1,13µM,–,–,–,–,–
COC(=O)c1ccc(C(C(=O)NC2CCCCC2)N(Cc2ccc(F)cc2)C(=O)Cc2cccs2)cc1 (configuration not stated),3.7µM,–,–,–,–,–
O=C(NNC(=O)c1cc(Cl)ccc1O)c1cccs1,–,20.6µM,–,–,–,–
CC(C)CNc1nc(-c2ccc(S(=O)(=O)N3CCCCCC3)cc2)cs1,·,·,·,·,·,–
Cc1ccc(NC(=S)N2CCN(Cc3ccc4c(c3)OCO4)CC2)c(C)c1,–,–[9.22 µM],–,?,–,–
O=S(=O)(Nc1cccc2cccnc12)c1ccccc1F,·,·,·,·,·,–
CCOC(=O)c1[nH]c(C)c(C(=O)OCC)c1C,–,–,–,–,–,–
CCCNC(=O)N(C1CCOCC1)C1CCN(S(=O)(=O)c2cc(F)ccc2C)CC1,·,·,·,·,·,–
O=C(NCc1ccco1)C1CC(c2ccc(Cl)cc2)=NO1 (configuration not stated),–,–,–,?,–,–
COc1ccc(OC)c(CN2CCC(Cc3ccccc3)CC2)c1,–,–,–,–,–,?
COc1ccccc1NC(=S)N(Cc1ccco1)Cc1cc2ccc(C)c(C)c2[nH]c1=O,1.84µM,?,0.92µM,?,?,?
O=C(CSc1ccc(Cl)cc1)c1cc2ccccc2oc1=O,·,·,·,·,·,7.08µM
SMILES,KB-V1 cytotox,SW480 rereplic,KB-3-1 tox,MCF10A rerep,PINK1 expr mod,12-LOX inh
COCCn1c(SCc2ccc(OC)c(F)c2)nnc1-c1cccc(C)c1,·,·,·,·,·,–
Cc1ccc(S(=O)(=O)Nc2ccc(O)c(Sc3ncn[nH]3)c2)cc1,–,–,–,–,–,?
COc1ccc(-c2cc(C3CCN(c4ccc(C(C)=O)cc4[N+](=O)[O-])CC3)[nH]n2)cc1,14.6µM,–,?,–,–,–
CC(=O)C1CCC2C3CC=C4CC(SC(=N)N)CCC4(C)C3CCC12C (configuration not stated),23µM,?,?,?,–,?
O=C(C=Cc1ccccc1)c1cccs1,?,?,?,?,–,–
CCCc1cc(=O)c2c(O)ccc(OC)c2o1,–,–,–,–,–,25µM
c1ccc(CNc2cc(-c3cc(N4CCCCC4)ncn3)c3cc[nH]c3n2)nc1,·,·,·,·,·,–
O=C(COc1ccc(-n2cnnn2)cc1)NC1CC1,·,·,·,·,·,–
CCCN1CCC(NC(=O)c2csc3c2CCCC3)CC1,·,·,·,·,·,–
Nc1[nH]c(C(=O)c2ccccc2)c(-c2ccc(Br)cc2)c1C(=O)c1cccs1,–,·,–,·,–,40µM
CCOc1cc(-c2c(C)c(C)nc(N)c2C#N)ccc1O,–,–,–,–,–,–
N=c1c(C(=O)NC2CCCC2)cc2c(=O)n3ccccc3nc2n1C1CCCCC1,?,4.6µM,–,2.9µM,–,?
COc1ccc(C(C)(C)C)cc1NC(=O)c1cc(S(=O)(=O)N(C)C)ccc1N1CCCC1,23µM,–,–,–,–,–
Clc1ccc(C2C=C(c3ccccc3)Nc3nnnn32)c(Cl)c1 (configuration not stated),·,·,·,·,·,18µM
CCOc1ccccc1N1CCN(C(=O)c2ccc(Cl)c(S(=O)(=O)N3CCCCC3)c2)CC1,7.3µM,–,–,?,–,–
COCCN1CCn2c(nc3cc(NC(=O)NC4CCCCC4)ccc32)C1,?,–,–,–,–,–
O=[N+]([O-])c1cc(S(=O)(=O)Oc2ccccc2)ccc1Cl,?,3.3µM,?,?,–,–
CC[n+]1c(/C=C/N(C)c2ccccc2)oc2ccc(F)cc21,–,?,5.8µM,?,–,?
CCCCc1cc(=O)oc2cc(OC(C)C(=O)NCCCO)ccc12 (configuration not stated),·,·,·,·,·,–
Cc1ccc(OCC(=O)Nc2ccccc2Sc2ccccc2)c([N+](=O)[O-])n1,18µM,–,–,–,–,–
O=C(N/N=C/c1ccccc1F)c1ccc(COc2ccccc2Cl)o1,18µM,–,–,?,–,–
CCOC(=O)c1c(C)n(CCO)c2ccc(O)cc12,–,–,–,–,–,–
COCCSc1ccccc1C(=O)Nc1cccnc1,–,–,–,–,–,22.4µM
COc1ccc(C)cc1NC(C)C(=O)N(C)Cc1cccc(F)c1 (configuration not stated),·,·,·,·,·,–
Cc1ccccc1C(=O)N1CCC(C(=O)NCc2coc(-c3cccs3)n2)CC1,·,·,·,·,·,–
Cc1nn2c(N3CCCC3)c3c(nc2c1-c1ccccc1)CCC3,?,18µM,–,–,–,–
O=C(NCC(c1cccs1)N1CCCCC1)c1cc(=O)c2cc(Br)ccc2o1 (configuration not stated),·,·,·,·,·,–
CN(CC(=O)Nc1ccc(C#N)cc1)Cc1ccc(Cl)cc1,?,–,–,?,–,?
COc1c(C(=O)/C=C/c2ccccc2)ccc2c1C=CC(C)(C)O2,·,·,·,·,·,–

# Screening data: PubChem, National Center for Advancing Translational Sciences (NCATS)
